Source: the supplement of paper PMC8728848
This excerpt belongs to a sample that is enriched for the strongest signals.

Legend:
Experiment in all cases: glycan array binding signal (z-score within array); higher = stronger binding
Conditions in all cases: glycan notation: IUPAC condensed, linker removed
[1] = target: GlcNAc(b1-3)Gal(b1-4)GlcNAc(b1-3)Gal(b1-4)GlcNAc(b1-2)Man(a1-3)[GlcNAc(b1-3)Gal(b1-4)GlcNAc(b1-3)Gal(b1-4)GlcNAc(b1-2)Man(a1-6)]Man(b1-4)GlcNAc(b1-4)GlcNAc
Method in brief: (§1)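 Negative Z-scores can be read as non-binding. The Z-score is calculated within each array and then averaged across arrays of one protein sequence at different concentrations or buffers and across linkers. Arrays, 3228 in all, were curated from the Consortium for Functional Glycomics database and kept only where the protein sequence was available.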

[2] = target: GlcNAc(b1-3)Gal(b1-4)GlcNAc(b1-3)Gal(b1-4)GlcNAc(b1-3)Gal(b1-4)GlcNAc(b1-2)Man(a1-3)[GlcNAc(b1-3)Gal(b1-4)GlcNAc(b1-3)Gal(b1-4)GlcNAc(b1-3)Gal(b1-4)GlcNAc(b1-2)Man(a1-6)]Man(b1-4)GlcNAc(b1-4)[Fuc(a1-6)]GlcNAc
Method in brief: as §1

[3] = target: GlcNAc(b1-3)Gal(b1-4)GlcNAc(b1-3)Gal(b1-4)GlcNAc(b1-3)Gal(b1-4)GlcNAc(b1-2)[GlcNAc(b1-3)Gal(b1-4)GlcNAc(b1-3)Gal(b1-4)GlcNAc(b1-3)Gal(b1-4)GlcNAc(b1-6)]Man(a1-6)[GlcNAc(b1-3)Gal(b1-4)GlcNAc(b1-3)Gal(b1-4)GlcNAc(b1-3)Gal(b1-4)GlcNAc(b1-2)Man(a1-3)]Man(b1-4)GlcNAc(b1-4)[Fuc(a1-6)]GlcNAc
Method in brief: as §1

[4] = target: GlcNAc(b1-4)GlcNAc(b1-4)GlcNAc(b1-4)GlcNAc(b1-4)GlcNAc(b1-4)GlcNAc
Method in brief: as §1

[5] = target: GlcNAc6S(b1-3)Gal(b1-4)GlcNAc
Method in brief: as §1

Kdn(a2-3)Gal(b1-4)GlcNAc = target: Kdn(a2-3)Gal(b1-4)GlcNAc
Method in brief: as §1

[6] = target: Man(a1-2)Man(a1-6)[Man(a1-3)]Man(a1-6)[Man(a1-2)Man(a1-2)Man(a1-3)]Man
Method in brief: as §1

[7] = target: Neu5Ac(a2-3)Gal(b1-3)GlcNAc(b1-2)Man(a1-3)[Neu5Ac(a2-3)Gal(b1-3)GlcNAc(b1-2)Man(a1-6)]Man(b1-4)GlcNAc(b1-4)GlcNAc
Method in brief: as §1

[8] = target: Neu5Ac(a2-3)Gal(b1-3)[Fuc(a1-4)]GlcNAc(b1-3)Gal(b1-3)[Fuc(a1-4)]GlcNAc
Method in brief: as §1

[9] = target: Neu5Ac(a2-3)Gal(b1-4)GlcNAc(b1-2)[Neu5Ac(a2-3)Gal(b1-4)GlcNAc(b1-6)]Man(a1-6)[Neu5Ac(a2-3)Gal(b1-4)GlcNAc(b1-2)Man(a1-3)][GlcNAc(b1-4)]Man(b1-4)GlcNAc(b1-4)GlcNAc
Method in brief: as §1

[10] = target: Neu5Ac(a2-3)Gal(b1-4)GlcNAc(b1-3)Gal(b1-4)GlcNAc(b1-6)[Gal(b1-3)]GalNAc
Method in brief: as §1

[11] = target: Neu5Ac(a2-3)[GalNAc(b1-4)]Gal(b1-4)GlcNAc(b1-3)GalNAc
Method in brief: as §1

Neu5Ac(a2-6)Gal = target: Neu5Ac(a2-6)Gal
Method in brief: as §1

[12] = target: Neu5Ac(a2-6)Gal(b1-3)GlcNAc(b1-3)[Gal(b1-4)GlcNAc(b1-6)]Gal(b1-4)Glc
Method in brief: as §1

[13] = target: Neu5Ac(a2-6)Gal(b1-4)GlcNAc
Method in brief: as §1

[14] = target: Neu5Ac(a2-6)Gal(b1-4)GlcNAc(b1-2)Man(a1-3)Man(b1-4)GlcNAc(b1-4)GlcNAc
Method in brief: as §1

[15] = target: Neu5Ac(a2-6)Gal(b1-4)GlcNAc(b1-2)Man(a1-3)[Neu5Ac(a2-6)Gal(b1-4)GlcNAc(b1-2)Man(a1-6)]Man(b1-4)GlcNAc(b1-4)GlcNAc
Method in brief: as §1

[16] = target: Neu5Ac(a2-6)Gal(b1-4)GlcNAc(b1-3)Gal(b1-4)GlcNAc(b1-3)Gal(b1-4)GlcNAc(b1-2)Man(a1-3)[Neu5Ac(a2-6)Gal(b1-4)GlcNAc(b1-3)Gal(b1-4)GlcNAc(b1-3)Gal(b1-4)GlcNAc(b1-2)Man(a1-6)]GalNAc
Method in brief: as §1

[17] = target: Neu5Ac(a2-6)Gal(b1-4)GlcNAc(b1-3)GalNAc
Method in brief: as §1

[18] = target: Neu5Ac(a2-6)Gal(b1-4)GlcNAc(b1-6)[Gal(b1-3)]GalNAc
Method in brief: as §1

Neu5Ac(a2-6)GalNAc = target: Neu5Ac(a2-6)GalNAc
Method in brief: as §1

[19] = target: Neu5Ac(a2-6)GlcNAc(b1-4)GlcNAc(b1-4)GlcNAc
Method in brief: as §1

Neu5Ac(a2-8)Neu5Ac = target: Neu5Ac(a2-8)Neu5Ac
Method in brief: as §1

[20] = target: Neu5Ac(a2-8)Neu5Ac(a2-3)Gal(b1-4)Glc
Method in brief: as §1

[21] = target: Neu5Ac(a2-8)Neu5Gc(a2-3)Gal(b1-4)GlcNAc
Method in brief: as §1

[22] = target: Neu5Gc(a2-3)Gal(b1-4)GlcNAc(b1-3)Gal(b1-4)GlcNAc(b1-2)Man(a1-3)[Neu5Gc(a2-3)Gal(b1-4)GlcNAc(b1-3)Gal(b1-4)GlcNAc(b1-2)Man(a1-6)]Man(b1-4)GlcNAc(b1-4)GlcNAc
Method in brief: as §1

[23] = target: Neu5Gc(a2-8)Neu5Gc(a2-6)Gal(b1-4)GlcNAc
Method in brief: as §1

B1: HopZSSI-T (Helicobacter pylori), B5Z6D0 (protein)
chain: MGSSHHHHHHSSGLVPRGSHMENLYFQGEDNGFFISAGYQIGEAAQMVKNTGELKKLSDTYENLSNLLTNFNNLNQAVTNASSPSEINAAIDNLKANTQGLTGEKTNSPAYQAVYLALNAAVGLWNVIAYNVQCGPGNSSQQSVTFEGQPGHNSSSINCNLTGYNNGVSGPLSIDNFKQLNQAYQVLQQALKQGVPVLNNTNQKIEVKVTTQTNGQSSKETTTTTTTNDAQTLLQEASKMIDVLTTNCPWVNHNPGQNGGAPWGLIRQECVSGFATEFSAVTSMIKNAQEIVTQAQSLNANQNNQNAPQDFNPYTSADRAFAQNMLNHAQAQAKILELADQMKKDLNTIPSQFITNYLAACRIDGTTPSQGVTNNTWGAGCAYVEETITALNNSLAHFGTQAEQIKQSELLARTILDFRGSLSTLNSTYNSITTTASNTPNSPFLKNLISQSTNPNNPGGLQAVYQVNQSAYSQLLSATQELGHNPFRRIGLISSQT
- glycan array binding signal (z-score) [1]: 1.48
- glycan array binding signal (z-score) [2]: 1.5
- glycan array binding signal (z-score) [3]: 1.12
- glycan array binding signal (z-score) [4]: -0.476
- glycan array binding signal (z-score) [5]: -0.089
- glycan array binding signal (z-score) (Kdn(a2-3)Gal(b1-4)GlcNAc): 0.049
- glycan array binding signal (z-score) [6]: -0.645
- glycan array binding signal (z-score) [7]: -0.396
- glycan array binding signal (z-score) [8]: -0.391
- glycan array binding signal (z-score) [9]: 0.342
- glycan array binding signal (z-score) [10]: 0.966
- glycan array binding signal (z-score) [11]: 0.891
- glycan array binding signal (z-score) (Neu5Ac(a2-6)Gal): 0.007
- glycan array binding signal (z-score) [12]: -0.472
- glycan array binding signal (z-score) [13]: -0.343
- glycan array binding signal (z-score) [14]: -0.42
- glycan array binding signal (z-score) [15]: -0.19
- glycan array binding signal (z-score) [16]: 0.709
- glycan array binding signal (z-score) [17]: 0.356
- glycan array binding signal (z-score) [18]: 3.23
- glycan array binding signal (z-score) (Neu5Ac(a2-6)GalNAc): 2.01
- glycan array binding signal (z-score) [19]: -0.141
- glycan array binding signal (z-score) (Neu5Ac(a2-8)Neu5Ac): 0.598
- glycan array binding signal (z-score) [20]: -0.031
- glycan array binding signal (z-score) [21]: -0.272
- glycan array binding signal (z-score) [22]: 1.53
- glycan array binding signal (z-score) [23]: 0.181
